# Screening results from PubChem.
# Sampled rows, rich in hits. Any-hit rate of the full collection: about 1.9%.
# Bfl-1 A1 inh = caspase 3/7 activation in MEF A1-2A-BIM cells, primary screen, A1 inhibitor project, cell-based, luminescence, HTS; caspase activation, % (no concentration beside the values); AID 2462, 2010; Caspase-Glo 3/7 luminescence, 3 h; percent of clofoctol response, vehicle zero; 0.066% of 330,000 active;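 active = over half of replicate activation scores above 10%, or exactly half above 10 with the replicate mean above 10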
# Vif inh = HIV Vif self-association inhibitors, primary screen, imaging, HEK293T, single point; HEK293T cells, Vif self-association by quenched fluorescence, 24 h; inhibition, % at 7.49 µM; 0.35% of 340,000 active; AID 602346, 2012; in the data active = inhibition above about 50%, passing the limit was not always enough
# dFosB act = activators of delta FosB homodimer, primary screen, biochemical, fluorescence polarization, TAMRA-CDK5 oligo, single point. activation, % at 25 µM. purified delta FosB; percent of positive-control signal above neutral wells. 0.99% of 340,000 active. AID 493131, 2011;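 active = mean activation above about 17%, with every replicate also reaching it, limit read from the data, passing the limit was not always enough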
# Neddyl block = inhibitors of cullin neddylation, primary screen, biochemical, TR-FRET, uHTS, NAE and Ubc12. NEDD8-conjugating enzyme Ubc12 (Homo sapiens) + NEDD8-activating enzyme E1 regulatory …. inhibition, % at 25 µM. 0.58% of 360,000 active. AID 651699, 2012; in the data active = inhibition above about 36%
# Target sequence (P61081 whole entry, looked up): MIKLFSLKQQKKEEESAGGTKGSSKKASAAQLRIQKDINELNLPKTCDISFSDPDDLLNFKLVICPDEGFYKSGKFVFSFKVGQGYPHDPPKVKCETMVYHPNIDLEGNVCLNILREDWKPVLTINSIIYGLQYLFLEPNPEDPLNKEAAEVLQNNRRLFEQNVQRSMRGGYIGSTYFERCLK
# Target sequence (Q13564 whole entry, looked up): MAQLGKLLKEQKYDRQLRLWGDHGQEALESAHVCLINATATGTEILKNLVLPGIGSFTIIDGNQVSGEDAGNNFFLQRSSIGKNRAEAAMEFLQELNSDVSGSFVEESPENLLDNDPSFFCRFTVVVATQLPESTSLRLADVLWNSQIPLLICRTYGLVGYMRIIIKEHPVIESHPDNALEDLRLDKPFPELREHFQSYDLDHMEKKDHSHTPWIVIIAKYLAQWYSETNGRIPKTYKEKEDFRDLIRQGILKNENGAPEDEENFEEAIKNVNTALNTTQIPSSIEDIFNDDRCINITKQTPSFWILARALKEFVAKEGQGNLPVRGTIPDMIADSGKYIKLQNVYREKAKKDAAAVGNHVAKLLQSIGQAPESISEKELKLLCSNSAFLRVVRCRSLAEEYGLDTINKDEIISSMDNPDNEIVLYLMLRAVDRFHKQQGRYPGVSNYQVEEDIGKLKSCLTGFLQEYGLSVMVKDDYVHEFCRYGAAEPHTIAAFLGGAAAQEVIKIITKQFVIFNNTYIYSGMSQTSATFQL
# INS-1E GSIS act = GLuc luminescence reporter in INS-1E cells, primary screen for activators of glucose-dependent secretion of insulin | INS-1E GLuc reporter insulin secretion, 2-3 h | AID 743287, 2014 | activation, % at 16.6 µM | 0.61% of 370,000 active;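 active = lowest replicate activation of at least 40%, so every replicate reaches that level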
# Neddyl conf = blockade of NEDD8 conjugation to cullin – biochemical, TR-FRET, single concentration, confirmation; shares compounds with Neddyl block; TR-FRET cullin neddylation biochemical assay; calls only at 25 µM; 13% of 1,800 active; AID 652217, 2013; in the data active = inhibition above about 40%;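 note: neddylation substrate is the cullin 1 ring ligase complex with SKP2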
# Hits are given with their value; n = inactive; x = not tested or not shown; + = active, no number.
SMILES,Bfl-1 A1 inh,Vif inh,dFosB act,Neddyl block,INS-1E GSIS act,Neddyl conf
COC(=O)N(C)C[C@@H]1OCc2ccccc2-c2c(n(C)c3ccccc23)C(=O)N([C@@H](C)CO)C[C@@H]1C,x,x,x,x,n,x
Cc1cc(=O)oc2cc(NC(=O)C(C)Oc3ccc(F)cc3)ccc12 (stereo not drawn),n,n,n,38.7,n,x
C[C@H](CO)N1C[C@H](C)[C@@H](CN(C)C(=O)Nc2cccc3ccccc23)Oc2c(NC(=O)Nc3ccc4c(c3)OCO4)cccc2C1=O,x,x,x,x,n,x
COc1ccc2cc(C(c3nnnn3C(C)(C)C)N3CCSCC3)c(=O)[nH]c2c1 (stereo not drawn),n,n,n,n,x,x
O=C1c2cccc3cccc(c23)C(=O)N1CC1CCN(CC(O)COc2ccc3ccccc3c2)CC1 (stereo not drawn),n,n,n,n,n,x
COc1cc2cc(-c3ccc(OC)c(OC)c3C)nc(N)c2cc1OC,n,n,x,38,n,n
CC(=O)c1ccc(-c2ccc(C(=O)N(C)Cc3nc4ccccc4c(=O)[nH]3)o2)cc1,n,n,n,73.3,n,x
CN(C)Cc1ccccc1Sc1ccc2c(c1)CCCC2,n,n,x,n,54,x
COC(=O)c1ccc(C#Cc2ccccc2)o1,n,n,n,38.8,x,n
O=C(CN1c2cccc3cccc(c23)S1(=O)=O)Nc1ccccc1F,n,n,n,n,n,x
Cc1cccc(-n2ncc3c(NCc4ccccn4)ncnc32)c1,n,n,n,40.2,x,n
CCOC(=O)c1cc2c(=O)n3ccccc3nc2n(C(C)C)c1=NC(=O)c1ccncc1,n,n,n,67.3,x,+
CCN(CC)C(=O)c1ccc2nc3ccccc3nc2c1,n,n,n,n,n,x
COc1ccc(NC(=S)N/N=C2\CC(C)(C)Oc3ccc(O)cc32)cc1,n,n,n,40.8,n,n
COc1cc(/C=C/C(=O)OCC(=O)Nc2cc(S(=O)(=O)N3CCCCC3)ccc2C)ccc1O,n,n,n,41.0,n,n
C[C@H]1CN([C@@H](C)CO)S(=O)(=O)c2ccc(Br)cc2O[C@H]1CN(C)CC1CC1,x,x,x,x,n,x
COc1ccc2sc3cccc(NCCN(C)C)c3c(=O)c2c1,x,n,x,n,n,x
COCCCNC(=O)c1cccn2c(=O)c3cc4ccccc4cc3nc12,n,n,n,40,n,n
CCOC(=O)C1(Cc2cccc(OC)c2)CCN(CC(O)CO)CC1 (stereo not drawn),n,n,n,n,n,x
O=C(CSc1ccc(Cl)cc1)Nc1ccc(-c2nc3ccccc3[nH]2)cc1,n,n,n,n,106,x
COCCCNC(=O)C(C)N1c2cccc3cccc(c23)S1(=O)=O (stereo not drawn),n,n,n,42,n,n
Cn1c(SCc2ccc(Cl)cc2)nnc1-c1ccc2nonc2c1,n,n,n,42.2,n,n
Cc1cccc(N(C(=O)CCC(=O)Nc2ccccn2)C(C(=O)NC(C)C)c2ccc(F)cc2)c1 (stereo not drawn),n,n,n,n,n,x
CCOC(=O)N1CCC(Nc2cc(C)nc3c(-c4ccccc4OC)c(C)nn23)CC1,n,n,n,40.3,n,n
Cc1cc(C)c(C#N)c(N2CCOCC2)n1,n,n,n,46,n,+
SMILES,Bfl-1 A1 inh,Vif inh,dFosB act,Neddyl block,INS-1E GSIS act,Neddyl conf
Cc1ccc(S(=O)(=O)N[C@H]2CC[C@@H](CCn3cc(C4(O)CCCC4)nn3)O[C@@H]2CO)cc1,x,x,x,x,n,x
O=C(CN1CCOCC1)N[C@H]1CC[C@H](CCNC(=O)C2CCCC2)O[C@@H]1CO,x,x,x,x,n,x
CCc1ccc(C2C(C#N)=C(N)Oc3cc(N)ccc32)cc1 (stereo not drawn),n,n,n,44,n,n
COc1ccccc1-c1cnc2c(c1)C(=O)N([C@H](C)CO)C[C@H](C)[C@H](CN(C)C(=O)c1ccncc1)O2,x,x,x,x,n,x
Cc1ccccc1Cn1nc(C)c(NC(=O)c2cc3nc(-c4ccco4)cc(C(F)(F)F)n3n2)c1C,x,n,n,41.6,x,n
CC(C)c1nc2oc3c(=O)[nH]cnc3c2c2c1CCC2,n,n,n,41.1,x,n
CCOc1ccccc1C(=O)Nc1cc2c(cc1N1CCCC1)n(CC)c(=O)n2CC,n,n,n,46.5,n,n
O=C(N/N=C/c1nn(-c2ccccc2)cc1-c1ccccc1)c1ccncc1,n,n,n,39.3,n,n
Cc1cc(NC(=O)/C(C#N)=C/c2ccco2)n(-c2ccccc2)n1,n,n,n,n,n,x
CCN(CC)c1ccc(/C=N/n2nnnc2N)c(O)c1,n,n,n,41.4,x,+
Cc1c(C)c2ccc(OC(C)C(=O)NCCCN3CCOCC3)c(C)c2oc1=O (stereo not drawn),n,n,n,46.0,n,n
O=C(CN1c2cccc3cccc(c23)S1(=O)=O)NCc1ccc(F)cc1,n,n,n,45.8,x,+
COc1ccc(S(=O)(=O)Nc2ccc3c(c2)CC(=O)N([C@@H](C)CO)C[C@@H](C)[C@@H](CN(C)Cc2ccc(Cl)c(Cl)c2)O3)cc1,x,x,x,x,n,x
FC(F)C(F)(F)Oc1cccc(Nc2nccn3c(-c4cccc5ccccc45)cnc23)c1,x,n,x,47.0,n,n
COc1ccc2c3c(n(C)c2c1)[C@H](CO)N(Cc1nccs1)CC31CN(C(=O)CC2CC2)C1,x,x,x,x,n,x
CC(C)CC#Cc1ccc([C@@H]2[C@@H](CO)N3C(=O)CN(C(=O)Cc4cccnc4)C[C@@H]23)cc1,x,x,x,x,n,x
CC(=O)c1sc2nc(-c3cccs3)ccc2c1N,n,n,n,n,x,x
O=C(CCN1C(=O)S/C(=C\c2ccccc2)C1=O)Nc1ccc(O)cc1C(=O)O,n,n,n,n,x,x
O=C(N/N=C/c1cn(-c2ccccc2)nc1-c1ccccc1)c1ccco1,n,n,n,41.4,x,n
Cc1cc(=O)oc2ccc(OC(C)C(=O)O)cc12 (stereo not drawn),n,n,n,45.6,x,n
CCNC(=O)C[C@H]1C=C[C@@H](NS(=O)(=O)c2ccc(C)cc2)[C@@H](CO)O1,x,x,x,x,n,x
COc1ccc(NC(=O)N(C)C[C@@H]2Oc3ccc(NS(C)(=O)=O)cc3CC(=O)N([C@@H](C)CO)C[C@@H]2C)cc1,x,x,x,x,n,x
Cc1cccn2c(=O)c3cc(C(=O)N4CCN(Cc5ccccc5)CC4)sc3nc12,n,n,n,65,x,+
O=C(Nc1ccc2nsnc2c1)C1CC1,n,n,n,56,n,+
